Data reported in PubChem BioAssay AID709 (SRMLSC, 2007).
The campaign covered roughly 65,000 compounds. About 3,600 (5.5%) were called active.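 The calls were made as follows: active = at 10 µM, mean starting fluorescence two-fold or more over control wells; inactive = the rest.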 The sample as a whole holds a higher share of actives than the screen did.

Test: intrinsic fluorescence of library compounds, ex339/em460 – biochemical, MLSMR library, data from DPM-DC assay, artefact control, profiling panel (AID 709);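 also: signal is the first read of a kinetic run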
Conditions: compound autofluorescence, ex339/em460 nm, NADH buffer; at 10 µM; active compounds read high; 1 = no-compound wells, NADH background
In the case of `CCN(CC)CCNC(=O)C1c2ccccc2C(=O)N(C)C1c1cn(C)c2ccccc12` (configuration not stated), the fluorescence fold increase is reported as 1.07 (inactive).
In the case of `Cn1c2ccccc2c2c(C(=O)N3CCN(c4ccc(F)cc4)CC3)cn(C3CCCC3)c(=O)c21`, the fluorescence fold increase is reported as 1.57 (inactive).
With `O=C(Nc1cccc(NC(=O)N2CCN(c3ccccc3)CC2)c1)N1CCN(c2ccccc2)CC1` the fluorescence fold increase was 1.06 (inactive).
In the case of `O=C(NCCC1=CCCCC1)C1CCN(Cc2cnn(-c3ccccc3)c2-n2cccc2)CC1`, the fluorescence fold increase is reported as 1.16 (inactive).
With `CCCc1[nH]nc2c1C(c1c(C)nn(-c3ccccc3)c1Cl)C(C#N)=C(N)O2` (configuration not stated) the fluorescence fold increase was 1.09 (inactive).
For `Cc1ccc(-n2nc3c(c2NC(=O)CCC2CCCCC2)CS(=O)C3)cc1` (configuration not stated), the fluorescence fold increase was 1.14 (inactive).
In the case of `CCN(CC(=O)NC(C)C)C(=O)CCNC(=O)c1ccc(Cl)cc1`, the fluorescence fold increase is reported as 1.13 (inactive).
For `O=C(Nc1ccc2c(c1)nc1n2CCCCC1)c1cc(S(=O)(=O)N2CCOCC2)ccc1Cl`, the fluorescence fold increase was 1.09 (inactive).
In the case of `CC(C)C(C(=O)NC1CCCCC1)N(CC1CCCO1)C(=O)CNS(=O)(=O)c1ccc(F)cc1` (configuration not stated), the fluorescence fold increase is reported as 1.11 (inactive).
In the case of `O=C(Oc1ccccc1)c1ccc2nccnc2c1`, the fluorescence fold increase is reported as 1.04 (inactive).
For `Cc1cc(C(F)(F)F)nn1-c1nc(-c2ccco2)cc(C(F)(F)F)n1`, the fluorescence fold increase was 2.81 (active).
With `CNC(=O)c1cc2c(ccc3ccccc32)oc1=N` the fluorescence fold increase was 2.32 (active).
With `O=C(CSC1=Nc2ccccc2C2=NC(c3ccccc3)C(=O)N12)NCC1CCCO1` (configuration not stated) the fluorescence fold increase was 2.12 (active).
In the case of `Cc1ccc(S(=O)(=O)C(C#N)c2nc3ccccc3nc2N2CCCC2)cc1C` (configuration not stated), the fluorescence fold increase is reported as 2.44 (active).
With `Cc1cccc2cc(CN(Cc3nnnn3Cc3ccccc3)C3CCCC3)c(=O)[nH]c12` the fluorescence fold increase was 1.03 (inactive).
With `CCOc1ccc2[nH]c(=O)c(CN(Cc3nnnn3CCc3ccccc3)CC3CCCO3)cc2c1` (configuration not stated) the fluorescence fold increase was 1.82 (inactive).
In the case of `COc1ccc(C(=O)OCC(=O)c2ccc(C)c(S(=O)(=O)N3CCOCC3)c2)cc1OC`, the fluorescence fold increase is reported as 1 (inactive).
With `O=C(OCC(=O)N1CCN(C(=O)c2ccco2)CC1)c1ccccc1Cc1ccccc1` the fluorescence fold increase was 0.99 (inactive).
In the case of `CC(CNC(=O)c1ccc(Br)o1)NC(=O)c1ccc(Br)o1` (configuration not stated), the fluorescence fold increase is reported as 1.02 (inactive).
In the case of `O=C(Nc1ccccc1)Nc1ccccc1C(=O)NCc1ccco1`, the fluorescence fold increase is reported as 1.65 (inactive).
For `C=CCNC(=O)CCCOc1cccc(C)c1`, the fluorescence fold increase was 1.09 (inactive).
For `CC(C)Cn1c(CCC(=O)O)ccc1-c1cccs1`, the fluorescence fold increase was 3.14 (active).
In the case of `O=C(Oc1ccc(-c2nc(-c3ccccn3)no2)cc1)c1ccccc1`, the fluorescence fold increase is reported as 1.09 (inactive).
In the case of `Cc1cccc(Cn2c(SCCO)nc3c2c(=O)n(C)c(=O)n3C)c1`, the fluorescence fold increase is reported as 0.95 (inactive).
In the case of `O=C(NC12CC3CC(CC(C3)C1)C2)N1CCCC(CO)C1` (configuration not stated), the fluorescence fold increase is reported as 1.11 (inactive).
For `Cc1ccc(N2CCN(S(=O)(=O)N(C)C)CC2)cc1Cl`, the fluorescence fold increase was 1.11 (inactive).
For `Cc1ccc(-c2c3c(=O)n(C)c(=O)n(C)c3cn2-c2ccccc2O)cc1`, the fluorescence fold increase was 3.24 (active).
With `Fc1ccccc1CCNc1nnnn1-c1ccccc1` the fluorescence fold increase was 1.11 (inactive).
With `C=CCSc1nc2c(c(=O)[nH]1)C(C(C)C)C(C#N)=C(N)O2` (configuration not stated) the fluorescence fold increase was 1.06 (inactive).
For `Cc1ccccc1S(=O)(=O)Cc1ccc(C(=O)NCCN2CCCCC2C)o1` (configuration not stated), the fluorescence fold increase was 1.1 (inactive).
With `Cc1cccc(OCc2nnc(SCn3nnc4ccccc4c3=O)o2)c1` the fluorescence fold increase was 1.07 (inactive).
In the case of `COc1ccc(-n2ncc3c(N4CCCc5ccccc54)ncnc32)cc1`, the fluorescence fold increase is reported as 2.48 (active).
With `CCCn1c(=NC(C)=O)c(C(=O)OCC)cc2c(=O)n3ccccc3nc21` the fluorescence fold increase was 3.86 (active).
In the case of `CCOC(=O)c1cc(NC(=O)SCC(=O)O)c(C)nc1C`, the fluorescence fold increase is reported as 1.15 (inactive).
For `CCOc1ccc2c(c1)cc(CN(C(=O)CC)C1CCCCC1)c1nnnn12`, the fluorescence fold increase was 1.21 (inactive).
In the case of `CCCCC(=O)Nc1ccc(C(=O)NCCCn2ccnc2)cc1`, the fluorescence fold increase is reported as 1.13 (inactive).
With `CCCCC(=O)Nc1ccc2c(c1)OCCO2` the fluorescence fold increase was 1.08 (inactive).
With `CC(C)C1C2=C(CC(C)(C)CC2=O)ON1c1ccccc1` (configuration not stated) the fluorescence fold increase was 1.9 (inactive).
For `Cn1c2c(c(=O)n(C)c1=O)C(c1ccc(O)cc1)Nc1ccccc1O2` (configuration not stated), the fluorescence fold increase was 1.08 (inactive).
For `Cc1cc(N2C(=O)c3ccc(C(=O)NCc4ccccc4)cc3C2=O)no1`, the fluorescence fold increase was 1.1 (inactive).
In the case of `Cc1nc2ccc(NC(=O)N3CCC(c4ccccc4)C3)cc2nc1C` (configuration not stated), the fluorescence fold increase is reported as 2.93 (active).
In the case of `Cc1ccc(C(=O)Nc2nnc(-c3cccs3)s2)cc1C`, the fluorescence fold increase is reported as 3.04 (active).
In the case of `CN(c1nc2ccccc2n2c(-c3ccco3)nnc12)S(=O)(=O)c1ccccc1`, the fluorescence fold increase is reported as 2.86 (active).
For `COc1ccc(S(=O)(=O)Nc2ccc3c(c2)OCO3)cc1Cl`, the fluorescence fold increase was 1.03 (inactive).
For `O=C(CCn1c(=S)[nH]c2ccccc2c1=O)NCCCN1CCCC1=O`, the fluorescence fold increase was 0.98 (inactive).
With `COc1ccc(C(=O)Nc2cccnc2)cc1C(=O)Nc1cccnc1` the fluorescence fold increase was 1.05 (inactive).
With `COC(=O)c1ccc(Oc2nc(Nc3ccc(F)cc3)nc(N3CCCC3)n2)cc1` the fluorescence fold increase was 1.09 (inactive).
With `Cc1ccc(OCCCC(=O)N2CCOCC2)c(C)c1` the fluorescence fold increase was 1.13 (inactive).
With `CCOC(=O)c1c(C)n(C)c2ccc(OC)c(NC(=O)CN3CCC4(CC3)OCCO4)c12` the fluorescence fold increase was 1.04 (inactive).
With `COCCn1nnnc1C(c1cc2ccc(OC)cc2[nH]c1=O)N1CCc2ccccc2C1` (configuration not stated) the fluorescence fold increase was 1.12 (inactive).
In the case of `COC(=O)C1=C(C)N(C)C(C)=C(C(=O)OC)C1c1cccc(Br)c1`, the fluorescence fold increase is reported as 1.12 (inactive).
For `COc1ccc(OC)c(C(=O)c2coc3ccc(O)c(CN4CCOCC4)c23)c1`, the fluorescence fold increase was 1.03 (inactive).
For `Cc1cc(C)n(-c2nc(SCC(=O)N3CCCC3)c3c4c(sc3n2)CCCC4)n1`, the fluorescence fold increase was 1.3 (inactive).
With `CC(C)NS(=O)(=O)c1ccc(NC(=O)c2cccnc2)cc1` the fluorescence fold increase was 1.03 (inactive).
With `CCOc1ccc(CNC(=O)C2CCC(=O)N2C2CCCC2)cc1OC` (configuration not stated) the fluorescence fold increase was 1.07 (inactive).
In the case of `CCCCC(=O)Nc1cc(C)c2c(=O)oc3ccccc3c2n1`, the fluorescence fold increase is reported as 1.19 (inactive).
With `Cc1ccc(OCc2nc(C#N)c(N3CCCC3)o2)cc1` the fluorescence fold increase was 1.03 (inactive).
In the case of `Cc1nonc1NC(=O)c1ccccc1Br`, the fluorescence fold increase is reported as 1.01 (inactive).
With `CC(c1nnc(SCC(=O)Nc2sccc2C#N)n1-c1ccc(Cl)cc1)N(C)C` (configuration not stated) the fluorescence fold increase was 1.06 (inactive).
With `O=C(CSc1nc(-c2ccco2)cc(C(F)(F)F)n1)NCc1cccs1` the fluorescence fold increase was 1.14 (inactive).
For `CC1Oc2ccccc2N(Cc2cccnc2)C1=O` (configuration not stated), the fluorescence fold increase was 1.14 (inactive).
For `Cc1occc1C(=O)Nc1cccc(Cn2cccn2)c1`, the fluorescence fold increase was 1.14 (inactive).
In the case of `CC(=O)Nc1ccc(-c2cn3cccnc3n2)cc1`, the fluorescence fold increase is reported as 5.32 (active).
For `COCCNC(=O)CSc1nc2c(n1-c1ccccc1)CCCC2`, the fluorescence fold increase was 1.16 (inactive).
With `C=CCc1cccc2cc(C(=O)N3CCN(C(=O)OCC)CC3)c(=O)oc12` the fluorescence fold increase was 1.17 (inactive).
In the case of `CS(=O)(=O)N1CCN(C(=O)c2cc3ccccc3oc2=O)CC1`, the fluorescence fold increase is reported as 1.14 (inactive).
With `CC(C)C(=O)N1c2ccccc2NC2=C(C(=O)CCC2)C1c1ccc(N(C)C)cc1` (configuration not stated) the fluorescence fold increase was 1.05 (inactive).
In the case of `CCOc1ccc(N(CC(=O)OC)S(=O)(=O)c2c(C)noc2C)cc1`, the fluorescence fold increase is reported as 1.1 (inactive).
In the case of `C=CCNC(=O)c1ccc(C)c(Br)c1`, the fluorescence fold increase is reported as 1.08 (inactive).
With `N#C/C=C1\Sc2ccccc2C(=O)N1CC(=O)N1CCN(S(=O)(=O)c2ccccc2)CC1` the fluorescence fold increase was 1.1 (inactive).
With `CCCC(=O)N(CCc1ccccc1)Cc1nc2ccccc2c(=O)[nH]1` the fluorescence fold increase was 1.13 (inactive).
In the case of `CCN(c1ccccc1)S(=O)(=O)c1cccc(C(=O)O)c1`, the fluorescence fold increase is reported as 0.98 (inactive).
In the case of `CSCCC(NC(N)=O)C(=O)N(C)CC(=O)Nc1ccc(C)cc1` (configuration not stated), the fluorescence fold increase is reported as 0.91 (inactive).
In the case of `CNC(=O)NCCN1CCCC1=O`, the fluorescence fold increase is reported as 1.05 (inactive).
In the case of `COc1ccc(N2CCN(C(c3cc4ccc(C)cc4[nH]c3=O)c3nnnn3C3CCCC3)CC2)cc1` (configuration not stated), the fluorescence fold increase is reported as 1.25 (inactive).
For `O=C(CCc1ccccc1)Nc1cccc(-c2nnc(-c3ccco3)o2)c1`, the fluorescence fold increase was 1.31 (inactive).
For `O=P(c1ccc2c(c1)OCCO2)(N1CCOCC1)N1CCOCC1`, the fluorescence fold increase was 1.13 (inactive).
For `O=c1[nH]c(-c2cccs2)nc2ccccc12`, the fluorescence fold increase was 1.17 (inactive).
With `CCOc1ccccc1N(CC(=O)Nc1ccccc1C(=O)OC)S(C)(=O)=O` the fluorescence fold increase was 1.11 (inactive).
With `CCOCCN(C=O)c1cccc(OC)c1` the fluorescence fold increase was 1.15 (inactive).
With `O=C(O)CC(c1ccccc1)n1cnnn1` (configuration not stated) the fluorescence fold increase was 1.14 (inactive).
In the case of `CCOc1ccccc1N(CC(=O)NC1CCCCC1)C(=O)CCCC(=O)Nc1ccccn1`, the fluorescence fold increase is reported as 1.08 (inactive).
For `COC(=O)c1sc(=S)n(-c2ccccc2)c1N`, the fluorescence fold increase was 1.02 (inactive).
With `Cc1oc(C)c(C(=O)NCCCC(=O)O)c1C(=O)NCCCC(=O)O` the fluorescence fold increase was 1.14 (inactive).
With `O=C(NCc1ccc(Cl)cc1)c1cc2c(nc3sccn32)s1` the fluorescence fold increase was 2.6 (active).
In the case of `CCOC(=O)C1CCN(C(=O)C2CCN(S(=O)(=O)N3CCCC3)CC2)CC1`, the fluorescence fold increase is reported as 1.03 (inactive).
With `CSc1nnc(CNC(=O)c2ccccc2)n1-c1ccc(F)cc1` the fluorescence fold increase was 1.11 (inactive).
In the case of `CCOc1cc(C2C(C(=O)OC)=CN(C3CCCC3)C=C2C(=O)OC)cc(Br)c1O`, the fluorescence fold increase is reported as 2.88 (active).
In the case of `N#Cc1c2c(c(-c3ccccc3)[nH]c1=O)CCCC2`, the fluorescence fold increase is reported as 1.02 (inactive).
For `CC(C)(C)n1nc2c(c1NC(=O)c1ccc(S(=O)(=O)N3CCCC3)cc1)CS(=O)C2` (configuration not stated), the fluorescence fold increase was 1.02 (inactive).
In the case of `CCN1CCN(Cc2c(O)ccc3c(=O)c(-c4ccc(OC)c(OC)c4)c(C(F)(F)F)oc23)CC1`, the fluorescence fold increase is reported as 1.18 (inactive).
With `CC(=O)c1cccc(NC(=O)c2ccncc2)c1` the fluorescence fold increase was 1.03 (inactive).
With `CCc1ccccc1NC(=O)c1cccs1` the fluorescence fold increase was 1.09 (inactive).
In the case of `c1ccc(-c2cn3cccnc3n2)cc1`, the fluorescence fold increase is reported as 2.51 (active).
With `CN(C)CCCNc1c2c(c(C#N)c3nc4ccccc4n13)CCC2` the fluorescence fold increase was 2.1 (active).
For `C=C(Br)Cn1c(CCCC)nc2ccccc21`, the fluorescence fold increase was 1.05 (inactive).
In the case of `CCOC(=O)CCc1c(C)c2ccc(OCc3nn[nH]n3)c(C)c2oc1=O`, the fluorescence fold increase is reported as 3.81 (active).
With `CCC(c1nnnn1Cc1ccco1)N(Cc1cc2cc(OC)ccc2[nH]c1=O)C1CCCCC1` (configuration not stated) the fluorescence fold increase was 1.39 (inactive).
In the case of `CCOc1ccccc1NC(=O)c1cc(S(=O)(=O)N2CCC3(CC2)OCCO3)ccc1F`, the fluorescence fold increase is reported as 1.05 (inactive).
For `Cc1ccc(C(=O)Nc2nnc(-c3ccncc3)s2)o1`, the fluorescence fold increase was 2.14 (active).
In the case of `COc1ccc(CCn2c(=N)c(C(=O)NCc3ccco3)cc3c(=O)n4cccc(C)c4nc32)cc1`, the fluorescence fold increase is reported as 1.64 (inactive).
For `CCOCC(=O)Nc1sc2c(c1C(=O)OCC)CCCC2`, the fluorescence fold increase was 1.11 (inactive).
